Among all 210,000 compounds or so, about 730 (0.35%) were called active. Another 1% or so got no clear call; they are omitted. The call rests on the fitted dose curve; in most records, active means well fitted inhibition curve with a large enough effect; inconclusive means small, poorly fitted or top-dose-only effect; inactive means no such curve, though single readings can be large or run the other way. The sample as a whole holds a higher share of actives than the screen did.
Potency means the concentration at half of the fitted maximal effect.

The experiment is described as follows: qHTS Assay for Identifying the Cell-Membrane Permeable IMPase Inhibitors: Potentiation with Lithium.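 Further: IP1 builds up when IMPase is blocked and the TR-FRET signal falls; nearly all actives have a fitted effect of over 50% in size.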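 On activity, negative = IMPase inhibition: plate controls were basal vehicle for no effect and high inhibitor control for full effect.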 As to conditions: CHO-M1 cells, IP1 TR-FRET (IP-One), carbachol + lithium; series mostly up to 59.4 µM; activity, negative = IMPase inhibition: at the top concentration. From the text:
NIH Chemical Genomics Center [NCGC]
NIH Molecular Libraries Probe Production centers Network [MLPCN]
Assay Submitter (PI): Wei Zheng
Lithium has been widely used for the treatment of bipolar disorder. But lithium has a narrow therapeutic index and it can cause side effects such as thirst, weight gain, tremor, polyuria and memory problems. Although the mechanism for lithium action in treatment of bipolar disorder is still not fully understood, inhibition of inositol monophosphatase (IMPase) and the subsequent depletion of the inositol pool in living cells have been implicated as the primary therapeutic benefit of lithium therapy. Therefore, a selective IMPase inhibitor with reduced side effects might be a good drug candidate to replace lithium for the treatment of bipolar disorder. Several IMPase inhibitors have been discovered previously. However, they are not suitable for therapeutic use because of their poor cell membrane penetrability or oral bioavailability; the development of new cell-permeable IMPase inhibitors is needed.
IMPase catalyzes the hydrolysis of inositol-1-phosphate (IP1) to release free inositol. Binding of an agonist to a Gq coupled GPCR results in the activation of PLC, which hydrolyzes the PIP2 to form inositol-1,4,5-trisphosphate (IP3) and diacyl glycerol (DAG). While DAG activates protein kinase C (PKC), IP3 triggers the elevation of intracellular free Ca2+. The IP3 is very rapidly inactivated by hydrolysis to IP2, IP1 and then inositol by a series of enzymes including IMPase. Free inositols are used for synthesis of PI and thus start another inositol cycle.
To identify new cell-permeable IMPase inhibitors, we developed a cell-based IMPase assay in which the cytosolic IP1 is measured by a time-resolved fluorescence resonance energy transfer (TR-FRET) assay. In this assay, an IP1 specific antibody is used to detect the labeled IP1 tracer. When the cell lysate contains the elevated IP1 due to the inhibition of IMPase, the TR-FRET between the labeled antibody and IP1 tracer is disrupted resulting in a reduction in the total signal. Since the TR-FRET is used, this cell-based assay is a homogenous assay without cell wash and medium change that is suitable for assay miniaturization and HTS. In this particular assay, a small amount of lithium is added to potentiate the response of weak activators.
NCGC Assay Protocol Summary:
A Chinese hamster ovary (CHO) cell line stably expressing the M1 receptor (CHO-M1) was obtained from ATCC and maintained in F-12 Kaighn's media (Invitrogen, Carlsbad, CA) supplemented with 10 % FBS, 100 units/ml penicillin, 100 ug/ml streptomycin and 250 ug/ml geneticin at 37C, 5% CO2 in a humidified atmosphere. Before the assay, aliquots of cells were frozen and stored at -135C. The assay was performed in 1536-well format. Data are reported for both the ratio of the two emission wavelengths, and also for the component 'donor' channel, Em2=620. […] AC50 values were determined from concentration-response data modeled with the standard Hill equation.
(1) Frozen CHO-M1 cells were thaw, washed once with fresh media and resuspended in F12K media containing 10% FBS, 100 units/ml penicillin and 100 ug/ml streptomycin. Cells were plated at 4ul/well (2000 cells) in white, tissue culture treated 1536-well plates, and then cultured at 37C, 5 % CO2 for 16 to 30 hours.
(2) Add 23 nl/well of compound in DMSO solution. The final titration for each compound was between 0.6 nM and 46 uM.
(4) Incubation at 37C, 5 % CO2 for 30 min.
(5) Add 1 ul/well of d2-conjugated IP1 (d2-IP1) and 1 ul/well of Eu+ cryptate conjugated anti-IP1 antibody (Eu+-Ab) prepared in the cell lysis buffer, both from the IP-One kit (Cisbio, MA).
(6) Incubate at room temperature for 10 minutes.
(7) Detect the assay plate (Ex = 320, Em1 =665 and Em2 620) in a ViewLux plate reader.
(In qHTS, concentration-response curves come from the screen itself.)
For `CN(C)[C@@H]1C(=O)C(C(N)=O)=C(O)[C@@]2(O)C(=O)C3=C(O)c4c(O)cccc4[C@@](C)(O)C3CC12` (stereo not given in full), the Potency was 8.91 µM (active).
Turning to `CN(C)C1C(=O)C(C(N)=O)=C(O)[C@@]2(O)C(=O)C3=C(O)c4c(O)cccc4[C@@](C)(O)C3C[C@@H]12` (stereo not given in full), the Potency was 10 µM (active).
Regarding `CC(C)(c1ccccc1)c1ccc(O)cc1`, the “activity, negative = IMPase inhibition” value was 0.357% (inactive).
The same measure, in the same setting: the same measure for `Clc1ccccc1`: -3.42% (inactive); for `O=C(O)C(=O)Cc1ccc2c(c1)OCO2`: 4.01% (inactive).
As for `O=c1oc2ccccc2c(O)c1C(c1ccccc1O)c1c(O)c2ccccc2oc1=O`, the Potency was 10 µM (active).
As to `c1ccc(Cc2nn3c(Cn4cnc5ccccc54)nnc3s2)cc1`, the “activity, negative = IMPase inhibition” value was 47% [at 38.3 µM] (inactive).
Still for that read-out and setting: then `COc1cc(C(c2c(O)c3ccccc3oc2=O)c2c(C)n(C)n(-c3ccccc3)c2=O)ccc1O` (stereo not given), with 1.66% (inactive).
Still for that read-out and setting: then `CC[C@@](O)(C(=O)O)c1cc2n(c(=O)c1CO)Cc1cc3ccccc3nc1-2`, with -9.04% (inactive); and `CCC(=O)CC(c1ccc([N+](=O)[O-])cc1)c1c(O)c2ccccc2oc1=O` (stereo not given), with -1.57% [at 38.3 µM] (inactive).
For the compound `c1ccc(N2CC[C@@]3(CCCNC3)C2)nc1`, the “activity, negative = IMPase inhibition” value was 15% (inactive).
The same measure, in the same setting: then `O=P(O)(O)C(O)c1ccc2ccccc2c1` (stereo not given), with 31.4% (inactive).
Regarding `CC[N+](C)(CC)CCC[n+]1c(-c2ccccc2)c2cc(N)ccc2c2ccc(N)cc21`, the Potency result was “inactive”.
As to `CC(=O)c1c(O)c(C)c(O)c(Cc2c(O)c3c(c(C(=O)/C=C\c4ccccc4)c2O)OC(C)(C)C=C3)c1O`, the “activity, negative = IMPase inhibition” value is 26.8% (inactive).
Same read-out and setting: then `O=C(CN1CCN(S(=O)(=O)c2ccc3ccccc3c2)CC1)NC(=O)NC1CCCCC1`, with 42.4% [at 38.3 µM] (inactive).
